# PMC7862700, “An all-to-all approach to the identification of sequence-specific readers for epigenetic DNA modifications on cytosine”
# How the values were obtained:
# Assay in all cases: DAPPL (digital affinity profiling via proximity ligation, sequencing); 10 mM Tris-HCl pH 7.5, 50 mM NaCl, 1 mM DTT, 4% glycerol, room temperature, 30 min; GST-TFs on glutathione beads, 16-mer random dsDNA library, 0.1% formaldehyde crosslink after washing; high values mean tight binding
# FEV = biological target: T1, FEV (Homo sapiens, UniProt Q99581 1-238); details: protein: recombinant; tags: N-terminal GST; dsDNA, one strand shown
# T1 sequence: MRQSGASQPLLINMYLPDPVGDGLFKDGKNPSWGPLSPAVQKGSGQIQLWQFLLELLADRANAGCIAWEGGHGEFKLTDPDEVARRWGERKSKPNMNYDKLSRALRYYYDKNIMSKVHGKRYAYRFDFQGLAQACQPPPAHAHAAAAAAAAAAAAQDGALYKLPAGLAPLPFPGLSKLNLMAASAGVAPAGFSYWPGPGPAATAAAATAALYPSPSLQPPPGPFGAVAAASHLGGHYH
# Summary of the method: (§1)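 Each value of binding signal is a hexamer's read frequency for a factor divided by the same hexamer's frequency in the tag-only sample. Barcoded, bead-captured GST fusions of human transcription factors made in yeast were pooled with that sample and incubated with 200 nmole of a random double-stranded 16-mer DNA library in Tris/NaCl/DTT/glycerol buffer at room temperature for 30 min. Washing, 0.1% formaldehyde crosslinking, proximity ligation, PCR and Illumina NextSeq500 sequencing followed.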
# ETV5 = ETV5 (Homo sapiens, UniProt P41161 1-510); details: protein: recombinant; tags: N-terminal GST; dsDNA, one strand shown
# Sequence of ETV5 (P41161 whole entry): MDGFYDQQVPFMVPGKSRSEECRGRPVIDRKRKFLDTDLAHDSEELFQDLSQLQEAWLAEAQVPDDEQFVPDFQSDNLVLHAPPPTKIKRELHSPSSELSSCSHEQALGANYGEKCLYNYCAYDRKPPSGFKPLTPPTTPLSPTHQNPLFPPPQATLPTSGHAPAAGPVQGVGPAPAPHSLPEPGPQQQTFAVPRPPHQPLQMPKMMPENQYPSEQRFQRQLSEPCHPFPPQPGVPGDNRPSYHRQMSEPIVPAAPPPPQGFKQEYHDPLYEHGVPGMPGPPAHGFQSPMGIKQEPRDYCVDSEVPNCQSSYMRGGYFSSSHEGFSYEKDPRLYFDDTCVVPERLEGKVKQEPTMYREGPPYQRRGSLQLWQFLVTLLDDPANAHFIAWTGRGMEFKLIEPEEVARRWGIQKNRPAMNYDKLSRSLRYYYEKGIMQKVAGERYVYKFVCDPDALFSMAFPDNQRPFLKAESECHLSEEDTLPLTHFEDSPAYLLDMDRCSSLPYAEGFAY
# Summary of the method: as §1
# HSF1 = HSF1 (Homo sapiens, UniProt Q00613 1-529); details: protein: recombinant; tags: N-terminal GST; chain copies: 3; dsDNA, one strand shown
# Sequence of HSF1 (Q00613 whole entry): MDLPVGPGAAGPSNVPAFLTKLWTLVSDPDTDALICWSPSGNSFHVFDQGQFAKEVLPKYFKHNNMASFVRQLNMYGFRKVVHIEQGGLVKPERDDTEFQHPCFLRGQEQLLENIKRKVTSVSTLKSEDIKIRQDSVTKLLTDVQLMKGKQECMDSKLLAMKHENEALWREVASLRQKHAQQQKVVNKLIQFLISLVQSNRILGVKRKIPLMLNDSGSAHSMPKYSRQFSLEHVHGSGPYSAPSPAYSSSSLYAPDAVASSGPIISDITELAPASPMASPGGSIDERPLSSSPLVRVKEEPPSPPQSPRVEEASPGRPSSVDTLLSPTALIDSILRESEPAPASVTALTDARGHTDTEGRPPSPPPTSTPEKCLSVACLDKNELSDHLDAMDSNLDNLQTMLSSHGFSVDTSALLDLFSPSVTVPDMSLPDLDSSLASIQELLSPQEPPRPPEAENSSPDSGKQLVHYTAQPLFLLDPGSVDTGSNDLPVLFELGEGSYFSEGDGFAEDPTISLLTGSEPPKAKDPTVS
# Summary of the method: as §1
# SPIC = biological target: T2, SPIC (Homo sapiens, UniProt Q8N5J4 1-248); details: protein: recombinant; tags: N-terminal GST; dsDNA, one strand shown
# T2 sequence: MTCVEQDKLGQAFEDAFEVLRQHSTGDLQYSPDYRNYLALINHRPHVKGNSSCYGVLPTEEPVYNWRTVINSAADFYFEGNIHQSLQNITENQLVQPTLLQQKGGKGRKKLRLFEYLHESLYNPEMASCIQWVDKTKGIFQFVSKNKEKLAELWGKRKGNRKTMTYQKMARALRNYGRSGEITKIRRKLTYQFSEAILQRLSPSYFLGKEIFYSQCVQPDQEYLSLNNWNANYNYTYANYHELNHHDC
# Summary of the method: as §1
# ELF4 = ELF4 (Homo sapiens, UniProt Q99607 1-663); details: protein: recombinant; tags: N-terminal GST; dsDNA, one strand shown
# Sequence of ELF4 (Q99607 whole entry): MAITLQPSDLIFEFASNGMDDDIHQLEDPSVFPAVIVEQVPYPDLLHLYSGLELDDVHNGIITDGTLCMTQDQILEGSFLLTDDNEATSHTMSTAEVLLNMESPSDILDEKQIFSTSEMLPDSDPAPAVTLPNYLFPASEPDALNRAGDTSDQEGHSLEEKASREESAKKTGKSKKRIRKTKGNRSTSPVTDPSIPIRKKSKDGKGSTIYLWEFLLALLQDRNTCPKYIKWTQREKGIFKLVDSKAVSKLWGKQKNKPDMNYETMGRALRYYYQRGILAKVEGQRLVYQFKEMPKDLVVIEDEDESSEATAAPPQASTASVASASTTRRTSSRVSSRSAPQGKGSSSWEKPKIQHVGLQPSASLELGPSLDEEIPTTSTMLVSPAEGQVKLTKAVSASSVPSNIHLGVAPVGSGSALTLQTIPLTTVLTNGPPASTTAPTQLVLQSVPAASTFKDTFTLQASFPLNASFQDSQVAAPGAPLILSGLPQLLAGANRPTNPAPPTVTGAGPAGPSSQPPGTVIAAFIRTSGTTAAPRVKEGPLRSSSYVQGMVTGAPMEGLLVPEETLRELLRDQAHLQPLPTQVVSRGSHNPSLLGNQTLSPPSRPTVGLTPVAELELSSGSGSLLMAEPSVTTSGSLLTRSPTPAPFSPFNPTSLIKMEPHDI
# Summary of the method: as §1
# ELK4 = biological target: T3, ELK4 (Homo sapiens, UniProt P28324-2 1-405); details: protein: recombinant; tags: N-terminal GST; dsDNA, one strand shown
# T3 sequence: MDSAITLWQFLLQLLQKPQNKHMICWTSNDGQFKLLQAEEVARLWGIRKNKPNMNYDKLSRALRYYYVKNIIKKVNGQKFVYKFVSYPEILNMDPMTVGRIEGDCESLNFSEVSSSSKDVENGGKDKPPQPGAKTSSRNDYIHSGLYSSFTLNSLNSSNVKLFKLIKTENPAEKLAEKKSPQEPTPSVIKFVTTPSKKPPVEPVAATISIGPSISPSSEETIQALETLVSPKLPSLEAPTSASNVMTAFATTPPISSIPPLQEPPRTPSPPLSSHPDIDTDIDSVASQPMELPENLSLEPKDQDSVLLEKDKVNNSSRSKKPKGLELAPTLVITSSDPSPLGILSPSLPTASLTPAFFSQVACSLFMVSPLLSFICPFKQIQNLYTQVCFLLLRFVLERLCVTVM
# Summary of the method: as §1
# ETV2 = biological target: T4, ETV2 (Homo sapiens, UniProt O00321 1-342); details: protein: recombinant; tags: N-terminal GST; dsDNA, one strand shown
# T4 sequence: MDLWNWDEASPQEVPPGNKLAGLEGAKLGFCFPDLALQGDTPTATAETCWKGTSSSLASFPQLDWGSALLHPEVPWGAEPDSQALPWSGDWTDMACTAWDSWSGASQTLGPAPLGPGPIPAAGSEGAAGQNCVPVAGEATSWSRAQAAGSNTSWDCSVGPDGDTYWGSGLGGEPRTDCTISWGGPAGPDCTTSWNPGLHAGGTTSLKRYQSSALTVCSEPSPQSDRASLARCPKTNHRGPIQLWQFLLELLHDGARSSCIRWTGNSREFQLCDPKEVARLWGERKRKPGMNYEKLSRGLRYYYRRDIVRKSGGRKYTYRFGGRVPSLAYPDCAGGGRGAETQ
# Summary of the method: as §1
# ELF3 = biological target: T5, ELF3 (Homo sapiens, UniProt P78545 1-371); details: protein: recombinant; tags: N-terminal GST; dsDNA, one strand shown
# T5 sequence: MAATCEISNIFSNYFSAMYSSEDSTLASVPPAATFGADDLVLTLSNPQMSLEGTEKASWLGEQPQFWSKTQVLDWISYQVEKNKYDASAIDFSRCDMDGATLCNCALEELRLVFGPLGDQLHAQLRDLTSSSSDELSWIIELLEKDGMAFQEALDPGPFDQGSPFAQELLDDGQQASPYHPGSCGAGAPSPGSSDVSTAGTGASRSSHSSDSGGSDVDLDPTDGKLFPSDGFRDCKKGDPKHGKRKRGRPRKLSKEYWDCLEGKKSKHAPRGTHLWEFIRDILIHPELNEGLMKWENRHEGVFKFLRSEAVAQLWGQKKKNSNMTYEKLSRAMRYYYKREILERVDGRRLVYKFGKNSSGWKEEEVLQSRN
# Summary of the method: as §1
# CRX = CRX (Homo sapiens, UniProt O43186 1-299); details: protein: recombinant; tags: N-terminal GST; dsDNA, one strand shown
# Sequence of CRX (O43186 whole entry): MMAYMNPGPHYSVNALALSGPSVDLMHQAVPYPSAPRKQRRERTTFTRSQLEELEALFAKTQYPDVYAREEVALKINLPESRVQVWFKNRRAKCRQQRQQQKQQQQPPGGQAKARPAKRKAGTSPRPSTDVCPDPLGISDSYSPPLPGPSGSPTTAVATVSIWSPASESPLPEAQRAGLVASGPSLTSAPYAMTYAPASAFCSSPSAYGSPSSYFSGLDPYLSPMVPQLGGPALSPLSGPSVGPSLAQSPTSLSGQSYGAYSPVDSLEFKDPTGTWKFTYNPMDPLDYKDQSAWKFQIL
# Summary of the method: as §1
# ETV1 = ETV1 (Homo sapiens, UniProt P50549 1-477); details: protein: recombinant; tags: N-terminal GST; dsDNA, one strand shown
# Sequence of ETV1 (P50549 whole entry): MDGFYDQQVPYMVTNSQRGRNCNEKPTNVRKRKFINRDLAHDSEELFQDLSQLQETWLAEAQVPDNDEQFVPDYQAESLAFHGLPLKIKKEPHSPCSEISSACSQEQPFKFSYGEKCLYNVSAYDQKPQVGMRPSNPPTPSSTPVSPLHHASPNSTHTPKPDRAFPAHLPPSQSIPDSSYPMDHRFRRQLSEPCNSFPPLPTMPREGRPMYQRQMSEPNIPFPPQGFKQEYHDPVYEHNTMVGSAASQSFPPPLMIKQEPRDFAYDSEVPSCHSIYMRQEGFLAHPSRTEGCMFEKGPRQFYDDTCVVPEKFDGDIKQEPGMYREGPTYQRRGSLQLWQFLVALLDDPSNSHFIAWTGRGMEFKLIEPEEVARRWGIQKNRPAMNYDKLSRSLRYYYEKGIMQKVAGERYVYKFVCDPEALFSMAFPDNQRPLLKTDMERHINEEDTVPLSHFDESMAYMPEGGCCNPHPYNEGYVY
# Summary of the method: as §1
# ERF = biological target: T6, ERF (Homo sapiens, UniProt P50548 1-548); details: protein: recombinant; tags: N-terminal GST; dsDNA, one strand shown
# T6 sequence: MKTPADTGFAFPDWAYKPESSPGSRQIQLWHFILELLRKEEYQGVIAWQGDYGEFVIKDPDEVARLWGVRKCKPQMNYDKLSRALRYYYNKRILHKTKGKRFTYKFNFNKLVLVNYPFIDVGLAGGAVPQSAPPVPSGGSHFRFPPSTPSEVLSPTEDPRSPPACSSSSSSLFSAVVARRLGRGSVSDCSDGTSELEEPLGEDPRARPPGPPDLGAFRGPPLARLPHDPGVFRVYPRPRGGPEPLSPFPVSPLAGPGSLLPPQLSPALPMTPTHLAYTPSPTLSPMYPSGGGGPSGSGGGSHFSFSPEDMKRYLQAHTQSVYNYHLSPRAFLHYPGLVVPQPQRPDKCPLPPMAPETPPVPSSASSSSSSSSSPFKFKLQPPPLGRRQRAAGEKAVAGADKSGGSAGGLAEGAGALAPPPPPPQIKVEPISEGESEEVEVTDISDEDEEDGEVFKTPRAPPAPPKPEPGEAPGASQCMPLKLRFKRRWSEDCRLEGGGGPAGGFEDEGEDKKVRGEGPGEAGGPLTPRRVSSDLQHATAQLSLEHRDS
# Summary of the method: as §1
# ETV3L = biological target: T7, ETV3L (Homo sapiens, UniProt Q6ZN32 1-361); details: protein: recombinant; tags: N-terminal GST; dsDNA, one strand shown
# T7 sequence: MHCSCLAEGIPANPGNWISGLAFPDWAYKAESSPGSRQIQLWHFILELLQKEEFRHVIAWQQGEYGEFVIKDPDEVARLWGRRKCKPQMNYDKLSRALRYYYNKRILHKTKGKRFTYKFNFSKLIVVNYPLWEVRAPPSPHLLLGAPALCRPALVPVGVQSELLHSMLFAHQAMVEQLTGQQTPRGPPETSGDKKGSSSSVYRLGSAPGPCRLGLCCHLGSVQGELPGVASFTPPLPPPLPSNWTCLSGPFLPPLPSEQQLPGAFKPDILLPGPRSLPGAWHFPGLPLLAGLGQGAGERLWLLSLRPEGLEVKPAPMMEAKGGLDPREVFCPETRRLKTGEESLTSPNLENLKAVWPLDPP
# Summary of the method: as §1
# ETS2 = biological target: T8, ETS2 (Homo sapiens, UniProt P15036 1-469); details: protein: recombinant; tags: N-terminal GST; dsDNA, one strand shown
# T8 sequence: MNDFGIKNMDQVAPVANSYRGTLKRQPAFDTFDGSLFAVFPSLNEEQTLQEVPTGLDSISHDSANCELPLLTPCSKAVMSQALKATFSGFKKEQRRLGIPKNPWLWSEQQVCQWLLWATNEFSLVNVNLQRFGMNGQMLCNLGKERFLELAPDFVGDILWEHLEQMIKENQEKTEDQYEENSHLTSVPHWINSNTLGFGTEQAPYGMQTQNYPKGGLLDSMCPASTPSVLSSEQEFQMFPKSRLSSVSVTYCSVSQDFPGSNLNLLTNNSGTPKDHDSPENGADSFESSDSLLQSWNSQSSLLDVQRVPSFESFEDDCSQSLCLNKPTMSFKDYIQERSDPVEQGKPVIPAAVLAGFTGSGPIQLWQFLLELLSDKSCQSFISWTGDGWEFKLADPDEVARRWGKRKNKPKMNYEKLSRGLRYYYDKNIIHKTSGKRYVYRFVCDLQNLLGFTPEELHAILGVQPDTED
# Summary of the method: as §1
# SPDEF = biological target: T9, SPDEF (Homo sapiens, UniProt O95238 1-335); details: protein: recombinant; tags: N-terminal GST; dsDNA, one strand shown
# T9 sequence: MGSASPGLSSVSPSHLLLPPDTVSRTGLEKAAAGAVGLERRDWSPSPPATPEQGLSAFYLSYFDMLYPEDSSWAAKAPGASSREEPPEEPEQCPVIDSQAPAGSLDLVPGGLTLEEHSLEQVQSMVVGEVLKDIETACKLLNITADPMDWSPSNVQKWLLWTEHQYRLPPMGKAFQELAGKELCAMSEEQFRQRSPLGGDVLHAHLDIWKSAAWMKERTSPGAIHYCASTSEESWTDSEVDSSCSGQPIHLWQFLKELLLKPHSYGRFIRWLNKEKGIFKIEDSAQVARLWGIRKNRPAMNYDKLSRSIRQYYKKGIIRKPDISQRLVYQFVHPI
# Summary of the method: as §1
# ETV7 = biological target: T10, ETV7 (Homo sapiens, UniProt Q9Y603 1-341); details: protein: recombinant; tags: N-terminal GST; dsDNA, one strand shown
# T10 sequence: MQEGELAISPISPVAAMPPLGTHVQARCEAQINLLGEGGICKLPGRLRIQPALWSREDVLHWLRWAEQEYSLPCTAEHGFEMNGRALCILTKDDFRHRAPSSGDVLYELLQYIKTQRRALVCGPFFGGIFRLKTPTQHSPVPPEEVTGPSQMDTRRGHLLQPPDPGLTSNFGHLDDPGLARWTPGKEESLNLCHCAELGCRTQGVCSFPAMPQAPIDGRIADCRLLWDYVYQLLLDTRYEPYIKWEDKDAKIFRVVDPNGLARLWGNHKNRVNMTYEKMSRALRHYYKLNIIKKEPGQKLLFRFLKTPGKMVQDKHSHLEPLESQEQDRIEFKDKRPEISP
# Summary of the method: as §1
# ELF5 = biological target: T11, ELF5 (Homo sapiens, UniProt Q9UKW6-2 1-255); details: protein: recombinant; tags: N-terminal GST; dsDNA, one strand shown
# T11 sequence: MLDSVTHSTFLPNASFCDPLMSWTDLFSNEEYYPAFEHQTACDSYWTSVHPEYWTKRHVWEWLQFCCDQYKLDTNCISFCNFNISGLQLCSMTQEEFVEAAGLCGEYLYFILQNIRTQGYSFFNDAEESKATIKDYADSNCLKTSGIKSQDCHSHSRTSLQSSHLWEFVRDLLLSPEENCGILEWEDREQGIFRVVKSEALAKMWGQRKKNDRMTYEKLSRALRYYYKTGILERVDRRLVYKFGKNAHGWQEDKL
# Summary of the method: as §1
# ETV3 = biological target: T12, ETV3 (Homo sapiens, UniProt P41162-2 1-143); details: protein: recombinant; tags: N-terminal GST; dsDNA, one strand shown
# T12 sequence: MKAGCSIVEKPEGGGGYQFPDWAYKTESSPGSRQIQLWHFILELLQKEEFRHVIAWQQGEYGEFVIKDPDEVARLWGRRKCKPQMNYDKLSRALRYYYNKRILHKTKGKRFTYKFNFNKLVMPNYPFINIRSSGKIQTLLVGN
# Summary of the method: as §1
# ETV6 = ETV6 (Homo sapiens, UniProt P41212 1-452); details: protein: recombinant; tags: N-terminal GST; dsDNA, one strand shown
# Sequence of ETV6 (P41212 whole entry): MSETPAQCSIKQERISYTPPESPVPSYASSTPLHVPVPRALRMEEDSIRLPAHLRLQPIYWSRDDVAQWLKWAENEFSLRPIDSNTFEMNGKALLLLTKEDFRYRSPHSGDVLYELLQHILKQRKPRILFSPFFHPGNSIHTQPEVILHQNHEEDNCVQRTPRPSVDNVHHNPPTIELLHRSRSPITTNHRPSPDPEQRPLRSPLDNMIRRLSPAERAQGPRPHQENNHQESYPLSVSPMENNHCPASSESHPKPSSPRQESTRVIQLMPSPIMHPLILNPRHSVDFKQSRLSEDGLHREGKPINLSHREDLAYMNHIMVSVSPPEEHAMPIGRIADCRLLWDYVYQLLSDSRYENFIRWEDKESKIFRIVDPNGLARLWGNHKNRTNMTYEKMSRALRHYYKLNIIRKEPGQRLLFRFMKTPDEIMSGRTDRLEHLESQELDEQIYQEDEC
# Summary of the method: as §1
sequence,measurement,setting,value
TCTCAG,binding signal,FEV,"1.37 fold enrichment (6-mer frequency, TF over GST control)"
same,binding signal,ETV5,"1.33 fold enrichment (6-mer frequency, TF over GST control)"
same,binding signal,HSF1,"1.4 fold enrichment (6-mer frequency, TF over GST control)"
same,binding signal,SPIC,"1.16 fold enrichment (6-mer frequency, TF over GST control)"
same,binding signal,ELF4,"1.36 fold enrichment (6-mer frequency, TF over GST control)"
same,binding signal,ELK4,"1.34 fold enrichment (6-mer frequency, TF over GST control)"
same,binding signal,ETV2,"1.37 fold enrichment (6-mer frequency, TF over GST control)"
same,binding signal,ELF3,"1.37 fold enrichment (6-mer frequency, TF over GST control)"
same,binding signal,CRX,"1.46 fold enrichment (6-mer frequency, TF over GST control)"
same,binding signal,ETV1,"1.33 fold enrichment (6-mer frequency, TF over GST control)"
same,binding signal,ERF,"1.26 fold enrichment (6-mer frequency, TF over GST control)"
same,binding signal,ETV3L,"1.26 fold enrichment (6-mer frequency, TF over GST control)"
same,binding signal,ETS2,"1.37 fold enrichment (6-mer frequency, TF over GST control)"
same,binding signal,SPDEF,"1.33 fold enrichment (6-mer frequency, TF over GST control)"
same,binding signal,ETV7,"1.26 fold enrichment (6-mer frequency, TF over GST control)"
same,binding signal,ELF5,"1.31 fold enrichment (6-mer frequency, TF over GST control)"
same,binding signal,ETV3,"1.43 fold enrichment (6-mer frequency, TF over GST control)"
same,binding signal,ETV6,"1.34 fold enrichment (6-mer frequency, TF over GST control)"
